Measurements reported in the supplement of paper PMC13380429.
Values without a mark were called inactive.

System: Vero E6 infected with SARS-CoV-2
Test: inhibition of SARS-CoV-2 cytopathic effect; higher = more antiviral protection, active = above 15
Details: 48 h

| Structure (SMILES) | inhibition of SARS-CoV-2 cytopathic effect (1 nM) | inhibition of SARS-CoV-2 cytopathic effect (8.33 nM) | inhibition of SARS-CoV-2 cytopathic effect (100 nM) | inhibition of SARS-CoV-2 cytopathic effect (833.33 nM) | inhibition of SARS-CoV-2 cytopathic effect (10000 nM) |
| --- | --- | --- | --- | --- | --- |
| CNCCC=C1c2ccccc2CCc2ccccc21 [nortriptyline] | 1.29% | -0.85% | 0.56% | 1.26% | -4.8% |
| O=C(N[C@H]1CCN(C(=O)c2cc(C(F)(F)F)cc(C(F)(F)F)c2)[C@H](Cc2ccc(Cl)cc2)C1)c1ccnc2ccccc12 | -1.66% | -1.32% | 1.01% | 2.87% | 0.89% |
| C=CC(=O)Nc1cccc(Nc2nc(Nc3ccc(N4CCN(C(C)=O)CC4)cc3OC)ncc2C(F)(F)F)c1 [rociletinib] | -0.09% | -1.67% | -0.14% | -2.42% | -11.9% |
| O=C(O)[C@H](CC(=O)N1C[C@H]2CCCC[C@H]2C1)Cc1ccccc1 [mitiglinide] | -0.3% | -1.42% | -1.04% | -1.17% | 1.67% |
| CCOc1nc2c(N)ncnc2n1CC | -1.28% | 2.22% | -1.47% | 1.94% | -1.72% |
| O=C1CCc2ccc(OCCCCN3CCN(c4cccc(Cl)c4Cl)CC3)cc2N1 [aripiprazole] | 5.18% | -2.79% | 1.15% | -1.05% | -5.25% |
| COC(=O)C[C@](O)(CCC(C)(C)O)C(=O)O[C@@H]1C(OC)=C[C@]23CCCN2CCc2cc4c(cc2[C@H]13)OCO4 [harringtonine] | 1.51% | 0.45% | -10.7% | 19.9% (active) | -9.74% |
| O=C(O)c1ccccc1-c1ccc(C(F)(F)F)cc1 [xenalipin] | -4.08% | 1.65% | 4.8% | 4.27% | -2.23% |
| O=C1Nc2ccccc2/C1=C1/Nc2ccccc2C1=O [indirubin] | -0.6% | -1.11% | -0.33% | 1.04% | 0.51% |
| CN1CCN(CC/C=C2/c3ccccc3Sc3ccc(S(=O)(=O)N(C)C)cc32)CC1 [thiothixene] | -3.86% | -3.67% | -4.39% | -3.71% | 14% |
| C[C@]12CC[C@H](O)C[C@H]1CC[C@@H]1[C@@H]2CC[C@]2(C)[C@@H](c3ccc(=O)oc3)C[C@H]3O[C@]132 [resibufogenin] | -0.2% | -2.33% | -5.86% | -20.4% | -20.4% |
| O=[N+]([O-])c1cn2c(n1)OC[C@@H](OCc1ccc(OC(F)(F)F)cc1)C2 [pretomanid] | 0.26% | 0.54% | -0.43% | -0.88% | 0.65% |
| CC(C)N(CCNC(=O)CN1CCCC1=O)C(C)C [pramiracetam] | -3.32% | -1.27% | 0.57% | 3.04% | 0.12% |
| C[C@@H]1CN(CC(=O)Nc2ccc3c(c2)Cc2cccc(-c4cc(=O)cc(N5CCOCC5)o4)c2S3)C[C@H](C)O1 | -2.04% | 0.24% | 2.16% | 2.87% | 35.7% (active) |
| CCN(CC)CCNC(=O)COc1ccc(OC)cc1 [mefexamide] | 1.84% | 2.71% | -0.86% | -0.89% | -2.3% |
| Cc1noc(NS(=O)(=O)c2cccc3c(N(C)C)cccc23)c1C | 0.18% | 0.76% | 0.03% | 1.44% | 0.04% |
| Cc1cccc(C)c1NC(=O)c1ccc(N)cc1 [ameltolide] | 0.76% | 1.03% | 0.37% | -0.04% | -2.67% |
| CCCSc1nc(N[C@@H]2C[C@H]2c2ccc(F)c(F)c2)c2nnn([C@@H]3C[C@H](OCCO)[C@@H](O)[C@H]3O)c2n1 [ticagrelor] | -0.64% | 1.24% | -0.46% | 0.82% | 1.32% |
| Cc1nnc2n1-c1sc(CCC(=O)N3CCOCC3)cc1C(c1ccccc1Cl)=NC2 [apafant] | 2.67% | -1.44% | 0.93% | 1.94% | 29% (active) |
| CN1CCN(c2ccc3[nH]c(-c4ccc5[nH]c(-c6ccc(O)cc6)nc5c4)nc3c2)CC1 [pibenzimol] | -0.58% | -1.08% | 1.05% | 2.62% | 4.07% |

| Structure (SMILES) | inhibition of SARS-CoV-2 cytopathic effect (1 nM) | inhibition of SARS-CoV-2 cytopathic effect (8.33 nM) | inhibition of SARS-CoV-2 cytopathic effect (100 nM) | inhibition of SARS-CoV-2 cytopathic effect (833.33 nM) | inhibition of SARS-CoV-2 cytopathic effect (10000 nM) |
| --- | --- | --- | --- | --- | --- |
| O=c1[nH]c(=O)n([C@H]2C[C@H](O)[C@@H](CO)O2)cc1C(F)(F)F [trifluridine] | -2.13% | 0.14% | 0.73% | 1.01% | -1.77% |
| CCCCNc1c(C(=O)OCC)c(C)nc2c1cnn2CC [tracazolate] | -0.41% | 1.49% | -0.22% | -2.81% | -1.99% |
| Cn1c(Nc2ccc(C(F)(F)F)cc2)nc2cc(Oc3ccnc(-c4ncc(C(F)(F)F)[nH]4)c3)ccc21 | 0.79% | 1.69% | 0.4% | 0.16% | 4.48% |
| CCCC[C@]1(CC)CS(=O)(=O)c2cc(CNC(CC(=O)O)CC(=O)O)c(OC)cc2[C@@H](c2ccccc2)N1 | 3.94% | 3.04% | 5.12% | 1.44% | 1.53% |
| O=C1c2ccccc2-c2c(NCCc3ccccc3)c(=O)[nH]c3cccc1c23 | -0.39% | 1.98% | 0.01% | 2.52% | 1.12% |
| CCCCCn1cc(C(=O)NC23CC4CC(CC(C4)C2)C3)c(=O)c2cc(-c3ccccc3)ccc21 | -3.48% | -3% | -0.96% | -1.94% | -5.93% |
| O=C(c1ccccc1)c1ccc2n1CCC2C(=O)O (stereo not given) [ketorolac] | -4.39% | -2.99% | -1.5% | 2.44% | -4.37% |
| Nc1nc2[nH]cc(CCc3ccc(C(=O)N[C@@H](CCC(=O)O)C(=O)O)cc3)c2c(=O)[nH]1 [pemetrexed] | -1.03% | 0.64% | 1.39% | -2.48% | -1.3% |
| Cn1cc(C(=O)C(=O)N[C@H]2CN3CCC2CC3)c2ccccc21 | 0.78% | 1.33% | 0.72% | -1.49% | 1.51% |
| CC(C)(C)NS(=O)(=O)c1cncc(-c2cc(F)c3nc(N)nn3c2)c1 | 3.23% | 2.61% | -1.19% | 0.27% | 0.39% |
| COc1ccc(CCN(C)CCc2ccc(OC)c(OC)c2)cc1OC | 0.34% | 3.91% | 0.58% | 4.35% | 3.64% |
| Cc1nnc(-c2ccc3occ(-c4ccc([S+](C)[O-])cc4)c3c2)o1 (stereo not given) | 0.61% | 0.11% | -1.48% | 1.56% | 8.77% |
| CC1(C)O[C@@H]2[C@@H](CO[C@@]3(COS(N)(=O)=O)OC(C)(C)O[C@@H]23)O1 [topiramate] | -1.19% | 1.71% | -2.21% | 0.74% | -0.18% |
| CC(C)(O)C(Cl)(Cl)Cl [chlorobutanol] | 0.34% | 1.76% | 0.44% | 1.86% | -2.07% |
| CCOc1ccc(-n2c([C@@H](C)N(Cc3cccnc3)C(=O)Cc3ccc(OC(F)(F)F)cc3)nc3ncccc3c2=O)cc1 (racemic) | 0.51% | 2.23% | 0.96% | 1.88% | -1.62% |
| CCOCCn1c(N2CCCN(C)CC2)nc2ccccc21 [emedastine] | -2.21% | 0.36% | -2.49% | 1.46% | -0.01% |
| Nc1cccc2c(=O)[nH][nH]c(=O)c12 [monosodium-alpha-luminol] | -0.8% | 0.14% | -1.27% | -0.92% | 2.06% |
| C[C@]1(c2nc3c(C(N)=O)cccc3[nH]2)CCCN1 [veliparib] | 3.9% | 7.83% | 5.13% | 4.23% | 8.58% |
| Cc1cc(OCCCS(C)(=O)=O)cc(C)c1-c1cccc(COc2ccc3c(c2)OC[C@H]3CC(=O)O)c1 | -1.83% | 0.64% | -0.31% | 3.74% | 2.41% |
